Data from PubChem BioAssay (NCATS).
“And” between values parts separate entries of the source, which are not always exact repeats. Equal entries are not always repeated. Results filed as inconclusive are left out. The source made the active and inactive calls. Calls come from the whole dose curve; as a rule, active = well fitted cell-killing curve with a large enough effect; inconclusive = small, poorly fitted or top-dose-only effect, or effect the other way; inactive = no such curve, though single readings can be large or run the other way.

Assay: Viability qHTS for spleen associated tyrosine kinase inhibitor (SYKi) naive MV4-11 cells (AID 1963823); note: nearly all actives have a fitted effect of over 40% in size
Conditions: MV4-11 AML viability, CellTiter-Glo luminescence, 72 h; series mostly up to 45 µM; viability (% of control): at the top concentration
Description: Department of Medicine, Hematology/Oncology
University Hospital Frankfurt, Germany.
Trials have shown promising clinical activity of the selective SYK inhibitor entospletinib in patients with high expressing HOXA9/MEIS1 acute leukemias. As the development of resistance mechanisms is a common problem in the use of targeted drugs, we performed a chemical library screen to identify drug sensitivities in SYK inhibitor resistant AML cells. […] Glucocorticoids are potent immunosuppressants which work in part by inhibiting the transcription of cytokine genes.
Described herein is a viability screen to look for activity in the SYK inhibitor naive cell line against four NCATS compound libraries (MIPE 5.0, NPC, NPACT, and Kinase) totaling 11372 compounds. Active hits were reacquired for confirmation and further secondary assay testing.
SEQUENCE No. (e.g., 1, 2, 3, etc.); […] (e.g., Cells, Incubation, Reagent, etc.); VALUE; DESCRIPTION.
1; Media; 2uL; white, solid-bottom Corning assay plate.
2; Compounds; 23nL; Echo acoustic dispenser.
3; Cell; 5uL; 500 cells per well.
4: Incubation; 72hr; 37 C, 5% CO2, 95% humidity.
5; Reagent; 3uL; CellTiter-Glo reagent (Promega).
6; Incubation; 10min; room temperature.
7; Detection; Luminescence; ViewLux plate reader (PerkinElmer).
NOTES (numbers refer to Sequence numbers above
1. Quantitative high-throughput screening (qHTS) of small molecule compounds was conducted on naive SYKi MV4-11 cell line.
2. Twenty-three nanoliter of small molecule compounds were added to each assay plates using the Echo acoustic dispenser (Beckman Coulter).
3. Cells were seeded into the assay plates at a final density of 500 cells in 5uL of media per well using the Multi-drop Combi dispenser.
4. Plates were covered with stainless steel gasketed lids and incubated for 72 hours at standard cell culture conditions.
5. Viability was assessed by adding 3uL of CellTiter-Glo detection reagent (Promega).
6. Plates were covered with gasket lids and incubated for 10 minutes at room temperature.
7. Luminescence was measured on a ViewLux plate reader (PerkinElmer).
Potency is the fitted concentration of half-maximal effect.

SMILES	Potency	viability (% of control)
N#Cc1ccc(-c2ccc(S(=O)(=O)Nc3cccc(N)n3)cc2)cc1	8.2 µM (active)	–
C[N+](C)(C)CCCCCCCCCC[N+](C)(C)C	–	76.7% (inactive)
CN(C)CC(c1ccc(O)cc1)C1(O)CCCCC1 (stereo not given)	–	81.4% (inactive)
CCNC(=O)Nc1ccc(-c2nc3c(c(N4CCOC[C@@H]4C)n2)CCN(C2COC2)C3)cc1	0.934 µM (active)	–
CC1=C2CC(O)(C(C)(C)O)C(O[C@@H]3O[C@H](CO)[C@@H](O)[C@H](O)[C@H]3O)CC(C)C2CC1=O (stereo not given in full)	–	63.5% [at 17.3 µM] (inactive)
CC1=COC(OC2OC(CO)C(O)C(O)C2O)C2C(CO)CC(OC(=O)/C=C/c3ccc(O)cc3)C12 (stereo not given)	–	80.6% [at 17.3 µM] (inactive)
COC(=O)N[C@H](C(=O)N1CCC[C@H]1c1ncc(-c2ccc(-c3ccc(-c4cnc([C@@H]5CCCN5C(=O)[C@@H](NC(=O)OC)C(C)C)[nH]4)cc3)cc2)[nH]1)C(C)C	18.6 µM (active)	–
CC(C)[C@@H]1CC[C@@H](C)CC1=O	–	76.5% (inactive)
O=C(CCN1CCN(C(=O)OCc2cc(Cl)cc(Cl)c2)CC1)c1ccc2[nH]c(=O)oc2c1	20.6 µM (active) and 8.33 µM (active)	–
CC1C(=O)OCC2=CCN3CCC(OC(=O)C(C)(O)C1(C)O)C23 (stereo not given)	–	72.2% (inactive)
O=C(CC1NCCC[C@H]1O)Cn1cnc2cc(Br)c(Cl)cc2c1=O (stereo not given in full)	–	64.6% (inactive)
C=C[C@H]1[C@H](O[C@@H]2O[C@H](CO)[C@@H](O)[C@H](O)[C@H]2O)OC=C(C(=O)OC)[C@H]1C/C=C(/C=O)[C@@H]1C(C(=O)OC)=CO[C@@H](O[C@@H]2O[C@H](CO)[C@@H](O)[C@H](O)[C@H]2O)[C@@H]1C=C	–	83.4% [at 17.3 µM] (inactive)
CC1=C(C(=O)O)/C(=C/CO[C@@H]2O[C@H](COC(=O)/C=C/c3ccc(O)cc3)[C@@H](O)[C@H](O)[C@H]2O)C(O)C1 (stereo not given in full)	–	76.3% [at 17.3 µM] (inactive)
Cc1ncc(CO)c(C=O)c1O	–	74.9% (inactive)
NC1Nc2ccccc2C1(N)CC1NC(=O)C(Cc2ccccc2)NC(=O)C(Cc2ccccc2)NC1=O (stereo not given)	–	62.1% [at 17.3 µM] (inactive)
CCc1c(-c2ccccc2)c(-c2ccccc2)nn1-c1ccccc1-c1cccc(OCC(=O)O)c1	–	91.2% (inactive)
O=C1NC(c2ccccc2)(c2ccccc2)C(=O)N1COP(=O)(O)O	–	73% (inactive)
Cc1c(C(C)C)c(=O)n(-c2ccccc2)n1C	–	76.4% (inactive)
Cc1ccc(S(=O)(=O)Nc2cc(C(F)(F)F)ccc2C(=O)Nc2nc(-c3ccccc3)cs2)cc1	2.95 µM (active)	–
OC1COC(OCC2OC(OCCc3ccccc3)C(O)C(O)C2O)C(O)C1O (stereo not given)	–	84.8% [at 17.3 µM] (inactive)

SMILES	Potency	viability (% of control)
CN(C)CCCNC(=O)c1ccc(-c2cc(O)c3ncccc3c2)cc1	5.8 µM (active)	–
CN1C(=O)c2ccccc2NC(=O)[C@]12O[C@@H]2c1cccc(O)c1	–	72.5% (inactive)
O=C(O)c1cn(-c2ccc(F)cc2)c2cc(N3CCNCC3)c(F)cc2c1=O	–	77.2% [at 17.3 µM] (inactive)
Fc1ccccc1CNCc1ccc(-c2ccnc3[nH]ccc23)cc1	5.17 µM (active)	–
CC(C)(O)CC[C@@H](O)[C@](C)(O)[C@H]1CC[C@@]2(O)C3=CC(=O)[C@@H]4C[C@@H](O)[C@@H](O)C[C@]4(C)[C@H]3CC[C@]12C	–	89% (inactive)
COc1ccc2c(c1)c(CC(=O)OCC(=O)O)c(C)n2C(=O)c1ccc(Cl)cc1	–	70.5% (inactive)
COc1ccc(C2(O)c3ccccc3NC(=O)C2O)cc1 (stereo not given)	–	57.4% (inactive)
CCOc1ncc(F)c(=O)[nH]1	–	66.2% (inactive)
O=C(NCCCNC(=O)c1ccc[nH]c1=O)c1cc(-c2ccccc2)on1	4.68 µM (active)	–
O=C(O)c1cn(C2CC2)c2cc(N3CCNCC3)c(F)cc2c1=O	inactive	–
CCCc1cc(=O)[nH]c(=S)[nH]1	inactive	–
CCCc1cc(C)[nH]c(=O)c1CNC(=O)c1cc(-c2ccc(N3CCN(C(C)C)CC3)nc2)cc2c1cnn2C(C)C	13 µM (active) and 5.9 µM (active)	–
Cc1nc(-c2cn3c(n2)-c2ccc(-c4cnn(C(C)(C)C(N)=O)c4)cc2OCC3)n(C(C)C)n1	0.148 µM (active)	–
CCC(=O)NC[C@H](Cc1ccc(OCCc2nc(-c3ccccc3)oc2C)cc1)N/C(C)=C\C(=O)c1ccc(C(F)(F)F)cc1	16.6 µM (active)	–
NC[C@@](O)(c1ccc(Cl)cc1)c1ccc(-c2cn[nH]c2)cc1	2.06 µM (active) and 3.32 µM (active)	–
COc1ccc(-c2cnc(-c3cccc4c3-c3ccccc3C4=O)o2)cc1	0.0893 µM (active)	–
CCOC(=O)C1=C(O)C(=O)N(Cc2ccccc2)C1	–	83.6% (inactive)
NC1(Cc2ccc(Cl)cc2)CCN(c2ncnc3[nH]ccc23)CC1	3.72 µM (active)	–
NC(=O)[C@H]1CCCCc2c1[nH]c1ccc(Cl)cc21	–	74.2% [at 17.3 µM] (inactive)
O=C(CCOCCOCCOCCOCCC(=O)Nc1c(I)cc(I)c(C(=O)O)c1I)Nc1c(I)cc(I)c(C(=O)O)c1I	–	86.6% (inactive)
